# Reference: PubChem BioAssay AID651804 (National Center for Advancing Translational Sciences (NCATS), 2012)
# Among all 1,200 compounds or so, about 20 (2%) were called active. Roughly 23% stayed inconclusive and do not appear here. For the sample, actives were picked, then their nearest neighbours and some compounds at random. Values without a mark were called inactive. The call rests on the fitted dose curve; in most records, active means well fitted inhibition curve with a large enough effect; inconclusive means small, poorly fitted or top-dose-only effect; inactive means no such curve, though single readings can be large or run the other way.
# Molecular target: Transcriptional regulator ERG (Homo sapiens) (UniProt P11308)
# Sequence (P11308 whole entry, looked up): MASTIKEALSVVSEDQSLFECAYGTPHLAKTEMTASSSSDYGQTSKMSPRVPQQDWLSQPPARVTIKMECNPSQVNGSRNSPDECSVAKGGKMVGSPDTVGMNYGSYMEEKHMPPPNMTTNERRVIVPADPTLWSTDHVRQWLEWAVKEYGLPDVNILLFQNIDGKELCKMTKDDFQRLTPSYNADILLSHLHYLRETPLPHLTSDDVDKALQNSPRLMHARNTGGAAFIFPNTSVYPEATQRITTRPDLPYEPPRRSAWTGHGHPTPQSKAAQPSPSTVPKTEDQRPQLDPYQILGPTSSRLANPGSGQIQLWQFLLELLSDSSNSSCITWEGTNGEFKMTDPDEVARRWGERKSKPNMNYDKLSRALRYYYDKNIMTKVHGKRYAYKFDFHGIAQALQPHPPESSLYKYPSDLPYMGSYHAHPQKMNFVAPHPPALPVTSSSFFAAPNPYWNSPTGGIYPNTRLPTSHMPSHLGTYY
# Assay: qHTS for Small Molecule Inhibitors of the ERG Ets/DNA interaction: HTRF assay against cherry picks
# Details: His-ERG Ets domain with biotin-DNA; series mostly up to 154 µM; activity change, negative = inhibition: at the top concentration
# Excerpt: The Ets family of proteins is a family of ~30 conserved transcription factors defined by the presence of an ~85 amino acid domain referred to as the Ets domain, which mediates sequence-specific DNA binding to a core DNA element GGAA/T.The Ets family member ERG has been linked to several neoplasms. […] More extensive studies of the effects of over-expression of ERG in prostate cells have recently been carried out and have shown that over-expression of ERG results in increased invasion. […] We will carry out a high throughout screen to identify inhibitors of the interaction between ERG and DNA using a fluorescence polarization (FP) assay with a His-tagged ERG Ets domain and fluorescently-labeled DNA probes to develop small molecule inhibitors of this interaction as probes to test this hypothesis and lay the groundwork for the development of targeted therapies against ERG. This is the counterscreen against the cherry picks. NIH Molecular Libraries Probe Production Network [MLPCN] NIH Chemical Genomics Center [NCGC] Grant: NS066464 PI Name: John Bushweller, University of Virgina
# 2 ul of protein solution (200 nM ERG domain in 300mM KCl, 50mM Tris-HCl, 1mM EDTA, 1mM DTT, pH 7.5); 20 nl Control plate and compound library plate; 2 ul of 200 nM biotin-DNA; incubate for 10 min at RT; 1 ul of anti-His antibody conjugated to the long-life fluorescent cryptate donner […] (5ng/ul) and streptavidin conjugated to the acceptor compound […] (0.2 ng/ul) mix; incubate 10 min and measure FRET (Excitation = 320 nm, Emission = 615, 665 nm).
# Potency means the concentration at half of the fitted maximal effect.
SMILES,"activity change, negative = inhibition",Potency
O=C(COC(=O)/C=C/c1ccc([N+](=O)[O-])cc1)NCc1cccs1,-28.9%,–
Nc1c2ccccc2nc2ccccc12,–,11.2 µM (active)
O=C(O)CC(c1cccc2ccccc12)N1Cc2ccccc2C1=O (stereo unspecified),-11.1%,–
COc1ccc(-c2cc(N)n(S(=O)(=O)Cc3ccccc3)n2)c(OC)c1,-25%,–
Cc1cccc(C(=O)NCCNc2nc3cc(C)c(C)cc3cc2C)c1,-17.8%,–
CCc1ccc(Nc2ncnc3nc[nH]c23)cc1,-29.9%,–
COc1ccc(CNC(=O)CN2C(=O)NC3(CCCCCC3)C2=O)cc1OC,-24.8%,–
O=C(Nc1ccc(-c2nc3ccccc3[nH]2)cc1)c1c(F)c(F)c(F)c(F)c1F,-17.1%,–
Cc1cc(C)nc(N2C(=O)CC(Cc3ccc(Cl)cc3)C2=O)n1 (stereo unspecified),-18.5%,–
CCn1c(CSc2ncn[nH]2)nc2cc(C(=O)O)ccc21,-12.9%,–
Cc1cc2cc(CNC(=O)C(C)Oc3ccccc3)ccc2n1C (stereo unspecified),-9.92%,–
O=C(OCC(=O)c1c[nH]c2ccccc12)c1ccc([N+](=O)[O-])s1,–,35.5 µM (active)
CC(=O)Nc1cccc(NC(=O)c2ccccc2OCc2c(C)noc2C)c1,-3.18%,–
CNC(=O)C(=O)NCCN1CCN(C(=O)c2ccc([N+](=O)[O-])cc2)CC1,-38.6%,–
CC(=O)NNc1cc(N2CCOCC2)nc(N2CCOCC2)n1,0.53%,–
CC1CCN(S(=O)(=O)c2ccc(Cl)s2)CC1,-23%,–
Cc1cc2[nH]c3c(c[n+](C)c4ccccc34)c2cc1C,–,3.55 µM (active)
COc1ccc(S(=O)(=O)N2CCCC(C(F)(F)F)C2)cc1 (stereo unspecified),-24%,–
COc1ccc(-c2cccc(NS(=O)(=O)c3cc([N+](=O)[O-])ccc3C)c2)nn1,-26.3%,–
Cn1ccc(C(=O)OCC(=O)Nc2ccccc2)n1,-10.8%,–
Nc1ccccc1S(N)(=O)=O,-1.75%,–
CNC(=S)N/N=C/c1c(C)nn(-c2ccccc2)c1Cl,-37.2%,–
COc1ccc(CCNC(=O)Cn2cc(C(F)(F)F)cc(Cl)c2=O)cc1,-28.5%,–
Cc1ccnn1-c1ccc(C(=O)OCC(=O)Nc2ccc(F)cc2)cc1,-27.1%,–

SMILES,"activity change, negative = inhibition",Potency
Cc1nn(C2CCS(=O)(=O)C2)c(Cl)c1/C=C/C(=O)OCC(=O)c1c[nH]c2ccccc12 (stereo unspecified),-21.3%,–
Cc1cc(C)c(S(=O)(=O)N2CCN(C(=O)N3CCOCC3)CC2)c(C)c1,1.33%,–
CCC1COC(c2cccn2Cc2ccc(Cl)cc2)=N1 (stereo unspecified),7.96%,–
CCCN(C(=O)c1nn(-c2ccc(C)cc2)c(=O)c2c1c1ccccc1n2C)c1ccccc1C,-29.5%,–
O=C(COc1ccccc1)Nc1ccc2c(c1)Cc1cc(NC(=O)COc3ccccc3)ccc1-2,-25.6%,–
O=S(=O)(NCCNS(=O)(=O)c1ccc(F)cc1)c1ccc(F)cc1,-20.7%,–
CCOCCn1c(CN2CCCCC2)nc2c1c(=O)n(C)c(=O)n2C,-23%,–
Cc1cc(C)cc(N(C(=O)c2csnn2)C(C(=O)NC(C)(C)C)c2ccncc2)c1 (stereo unspecified),-28.2%,–
CCN(C(=O)CSc1nc2cc(C(=O)O)ccc2c(=O)n1Cc1ccccc1)c1ccccc1,-26.9%,–
Cn1nc(C(F)(F)F)c(C#N)c1N1CCN(c2ccccn2)CC1,-25.8%,–
O=C(Nc1ccccc1)Nc1ncc([N+](=O)[O-])s1,–,39.8 µM (active)
CSc1nc2c(c(=O)[nH]1)C(c1cccc(Br)c1)CC(=O)N2 (stereo unspecified),-7%,–
Cc1[nH]c2ccc(C(=O)OCC(=O)Nc3cccc(S(N)(=O)=O)c3)cc2c1C,-12.7%,–
CC(=O)c1cccc(NC(=O)C(C)OC(=O)CCc2nc3ccccc3c(=O)[nH]2)c1 (stereo unspecified),-21.7%,–
COC(=O)C(C)Sc1ccc2nnc(CCNS(=O)(=O)c3ccc(C)cc3)n2n1 (stereo unspecified),-21.9%,–
Cc1ccccc1C(=O)N/N=C1/SCC(=O)N1Cc1ccccc1,1.11%,–
COC(=O)c1c(C(=O)OC)c(-c2ccc(OC)cc2)n2c1CS(=O)C2 (stereo unspecified),-14.5%,–
Cc1cc(NC(=O)CCC(=O)N(CC(=O)NC2CCCC2)c2ccc(C)c(F)c2)no1,6.26%,–
CC(=O)c1ccc(OCc2ccc(Oc3c(Cl)cccc3[N+](=O)[O-])cc2)cc1,-23.2%,–
CC(NC(=O)c1ccco1)c1nc(-c2ccc(C(C)(C)C)cc2)no1 (stereo unspecified),-19.6%,–
O=C(NCc1ccc(F)cc1F)c1cc(COc2c(F)cccc2F)on1,8.28%,–
COC(=O)[C@H](Cc1ccccc1)NC(=O)C1(OC(C)=O)CC(OC(C)=O)C(OC(C)=O)C(OC(C)=O)C1 (stereo partly specified),-7.96%,–
CC(Oc1ccc(F)cc1)C(=O)Nc1ccc(S(=O)(=O)NC2=NCCCCC2)cc1 (stereo unspecified),-5.41%,–
O=C1[C@H]2[C@@H](c3ccc(F)cc3)N3C(=O)N(c4cccc(F)c4)C(=O)[C@@]3(Cc3ccccc3)[C@H]2C(=O)N1C1CCCCC1,-28.6%,–

SMILES,"activity change, negative = inhibition",Potency
OC(CN1CCCCC1)Cn1c2ccccc2c2cc(Br)ccc21 (stereo unspecified),-1.59%,–
CN(C(=O)COC(=O)c1ccc(F)c(S(=O)(=O)N2CCOCC2)c1)C1CCS(=O)(=O)C1 (stereo unspecified),-15.2%,–
CCCCn1c(N)c(N(CCOC)C(=O)c2ccc(S(=O)(=O)N3CCCCC3)cc2)c(=O)[nH]c1=O,11.4%,–
COc1ccc(C(=O)c2cccc(C(=O)c3ccc(OC)c(C)c3)c2)cc1C,-25.7%,–
O=C1CC(Cc2ccccc2)C(=O)N1c1ccc(Cl)cn1 (stereo unspecified),-9.76%,–
CCn1cc(S(=O)(=O)Nc2ccc(Cl)cc2F)cn1,-8.65%,–
O=C(Cc1csc(-c2ccccc2)n1)NCc1ccc(F)cc1,-25.8%,–
CC1(C)CC(=O)C(C(O)c2ccccc2)C(C)(C)N1 (stereo unspecified),-12.9%,–
Cc1ccc2nc3c(c(N)c2c1)CCN3C,-20.7%,–
Cc1ccccc1-n1c(=O)n(CCc2ccccc2)c(=O)c2[nH]cnc21,-2.33%,–
Nc1cccc2nc3ccccc3cc12,–,50.1 µM (active)
CCOc1ccccc1NC(=O)COc1ccc2ccc(=O)oc2c1,5.68%,–
N#Cc1c(NC(=O)CCCN2C(=O)c3ccccc3C2=O)oc(-c2ccccc2)c1-c1ccccc1,-4.08%,–
CCOc1ccc(NC(=O)CN(C)C(=O)c2ccccc2CCc2ccccc2)cc1OCC,3.66%,–
Cc1ccc(-c2noc(C3CCCN(C(=O)c4cccc([N+](=O)[O-])c4)C3)n2)o1 (stereo unspecified),-24.6%,–
Cc1c(NC(=O)c2cc(-n3cnnc3)ccc2Cl)cccc1-c1nc2ccccc2s1,-29.4%,–
O=c1[nH]c2cc(F)ccc2c2ccc(F)cc12,-28.4%,–
COc1ccc(S(=O)(=O)NCC2CC3C=CC2C3)cc1OC (stereo unspecified),-23.8%,–
O=C(NC(c1ccccc1)C(Cl)Cl)c1ccccc1 (stereo unspecified),-11.6%,–
Cc1cc(F)ccc1NC(=O)c1ccc(NS(=O)(=O)c2cc(C(C)(C)C)ccc2C)cc1,-11.9%,–
CN(C)c1nc2n(c(=S)n1)CCS2,-23.1%,–
S=C(NCc1ccco1)N1CCN(c2ccccn2)CC1,-8.01%,–
Cc1ccc(NC(=O)c2cc3cc(OC(F)(F)F)ccc3[nH]2)cc1,-19%,–
COc1ccc(C(=O)NCc2ccc(OCCN(C)C)cc2)cc1OC,-16.1%,–

SMILES,"activity change, negative = inhibition",Potency
Cc1nn(-c2ccc(Cl)cc2)c2[nH]c(CCl)cc(=O)c12,-6.79%,–
CCCCn1c(N)c(N(CC)C(=O)c2ccc(C#N)cc2)c(=O)[nH]c1=O,-8.75%,–
O=C(Nc1ccccc1Br)c1ccccc1-c1ccccc1,-19%,–
CN(C)CCCNc1c2ccccc2nc2ccccc12,-88.9%,–
O=C(COC(=O)c1cccc(-n2cnnn2)c1)c1ccccc1,-11.8%,–
COc1cc(CO)ccc1OCC(=O)Nc1cccc2ccccc12,-34.3%,–
CC(=O)C(c1ccccc1)C(c1ccccc1)C(C)[N+](=O)[O-] (stereo unspecified),-25.3%,–
Cc1cc(=O)oc2cc(OCC(=O)OCC(=O)Nc3ccc(C(C)C)cc3)ccc12,-4.51%,–
COC(=O)C1=C(C)NC(C)=C(C(=O)OC)C1c1ccc(-c2cccc(Cl)c2Cl)o1,10.5%,–
COc1ccc(OC)c2c1C(=O)c1ccccc1C2=O,–,35.5 µM (active)
COC(=O)c1ccccc1NC(=O)c1cc(C2CC2)on1,-14.3%,–
CCc1cccc(C)c1NC(=O)CSc1nc(C)c(C)o1,-16.9%,–
CCOc1ccc(NS(=O)(=O)c2ccc(NC(C)=O)c(OC)c2)cc1,-24.9%,–
COc1ccc(CNC(=O)COC(=O)CCOc2ccccc2)cc1,-27.1%,–
CC1(C)C2CCC1(C)C(NCC(O)COc1ccc(C#N)cc1)C2 (stereo unspecified),-2.02%,–
Nc1ccc2[nH]ncc2c1,-70.6%,–
O=C1C(SCCO)=C(SCCO)C(=O)c2ccccc21,–,50.1 µM (active)
CCc1cc(C(=O)OC)c(NC(=O)CN2CCN(C(=O)C3CCCO3)CC2)s1 (stereo unspecified),7.69%,–
COc1cc(NCCCC(C)N)c2ncccc2c1 (stereo unspecified),–,44.7 µM (active)
COc1cc(OC)cc(C(=O)NCC(=O)OCc2csc(-c3ccccc3)n2)c1,34.1%,–
O=C(NCCCc1ccccc1)C(=O)NCC1OCCN1S(=O)(=O)c1cc(F)ccc1F (stereo unspecified),-21.2%,–
O=c1oc2ccccc2cc1-c1cn2cc(Cc3ccc(F)cc3)sc2n1,-3.08%,–
Cc1noc(C)c1S(=O)(=O)N(CC(=O)NCc1ccc(F)cc1)c1ccc(C(C)C)cc1,-22.4%,–
Cc1cccc(NC(=O)c2ccccc2NC(=O)c2ccco2)c1,-1.8%,–

SMILES,"activity change, negative = inhibition",Potency
O=S(=O)(c1ccccc1)c1cnc(-c2cccnc2)nc1-c1ccccc1,-15.6%,–
CCOC(=O)C1CN(S(=O)(=O)c2cc(OC)ccc2OC)C1,-25.9%,–
CN(C)C=NC(=O)c1cc(C(=O)c2ccc(Cl)cc2)c[nH]1,-14.1%,–
CCCCn1c(=O)[nH]c2nc3cc(N)ccc3nc2c1=O,–,50.1 µM (active)
CCn1ccc2c(OCC(=O)Nc3ccc(C(C)=O)cc3)cccc2c1=O,-14.2%,–
O=C(/C=C/c1ccc([N+](=O)[O-])cc1)NCc1ccco1,–,28.2 µM (active)
COc1ccc(C(c2c(C)n(C)n(-c3ccccc3)c2=O)c2c(C)n(C)n(-c3ccccc3)c2=O)c(OC)c1OC,-25.1%,–
COc1ccc(S(=O)(=O)NNC(=S)NCCc2ccccc2)c(OC)c1,-17.7%,–
CCOc1ccccc1N1CCN(C(=O)c2cc(S(=O)(=O)N(C)C)ccc2N2CCCC2)CC1,-17.2%,–
O=C(OCC(=O)c1ccc(Cl)s1)c1cncc(Br)c1,-17.7%,–
Cc1cccc(-n2c(-c3ccccc3)c[nH]c2=S)c1C,-29.7%,–
O=C(C1CC(=O)N(c2ccc(Cl)cc2)C1)N1CCCCCC1 (stereo unspecified),0.955%,–
COc1ccc(-n2c(=O)c3c4c(sc3n(Cc3ccc(C(C)(C)C)cc3)c2=O)CCC4)c(OC)c1,-17.8%,–
COCCNC(=O)Cn1c(=O)n(CCCC(=O)NCc2ccc3c(c2)OCO3)c(=O)c2sccc21,-28.9%,–
CCOC(=O)C(CC)Sc1ccc2nnc(-c3cccnc3)n2n1 (stereo unspecified),-10.8%,–
CCOC(=O)CSc1nc2ccc(NC(=O)c3ccc(F)cc3)cc2s1,26.8%,–
Cc1occc1C(=O)NCCc1ccc(Cl)cc1,2.02%,–
CCN(CC(=O)N1CCCCCC1)S(=O)(=O)c1ccc(Cl)cc1,-18.2%,–
CCc1nn2c(=O)cc(CSCC(=O)Nc3ccccc3F)nc2s1,-2.81%,–
O=C(CCN=C1NS(=O)(=O)c2ccccc21)OCc1ccccc1,-3.29%,–
